Data reported in PubChem BioAssay (NCI).
About 83,000 compounds went through this panel and 20% of them were active in at least one assay; those are over-represented in the sample as a whole.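 In brief: 96-well plates, 48 h treatment, single concentration, percent growth endpoint.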 Unmarked numbers belong to inactive results. The source made the active and inactive calls. Rule for the calls: active = growth percent below 10; inactive = the rest.

Key:
Assay in all cases: NCI-60 one-dose screen, 48 h (100 = growth as untreated, 0 = no growth, -100 = all killed)
Details in all cases: 10 µM unless noted
NCI-H23 lung = tested on: NCI-H23 lung
NCI-H226 lung = tested on: NCI-H226 lung
NCI-H322M lung = tested on: NCI-H322M lung
HOP-62 NSCLC = tested on: HOP-62 NSCLC
NCI-H460 lung = tested on: NCI-H460 lung
HOP-92 NSCLC = tested on: HOP-92 NSCLC
NCI-H522 lung = tested on: NCI-H522 lung
A549/ATCC NSCLC = tested on: A549/ATCC NSCLC
786-0 renal = tested on: 786-0 renal
COLO 205 colon = tested on: COLO 205 colon

| SMILES | growth (NCI-H23 lung) | growth (NCI-H226 lung) | growth (NCI-H322M lung) | growth (HOP-62 NSCLC) | growth (NCI-H460 lung) | growth (HOP-92 NSCLC) | growth (NCI-H522 lung) | growth (A549/ATCC NSCLC) | growth (786-0 renal) | growth (COLO 205 colon) |
| --- | --- | --- | --- | --- | --- | --- | --- | --- | --- | --- |
| Cn1cc(-c2csc(-c3cn(C)c4ccc(F)cc34)n2)c2cnccc21 | 75.7% | 68.5% | 21.9% | -70.9% (active) | -73.8% (active) | 70.8% | -76% (active) | 1.42% (active) | -91.6% (active) | -80.1% (active) |
| C=C(CNCCO)[C@@H]1CC[C@]2(CO)CC[C@]3(C)[C@H](CC[C@@H]4[C@@]5(C)CCC(NCCO)C(C)(C)[C@@H]5CC[C@]43C)[C@@H]12 (stereo not given in full) | 95.5% | 96.5% | 89.2% | 93.4% | 50.3% | 65.5% | 66.6% | 61.4% | 67.4% | 62.5% |
| N#C/C(=N\Nc1ccccc1)C(=O)Nc1cc(-c2ccccc2)nn1-c1ccccc1 | 6.94% (active) | 25.6% | 8.62% (active) | 52.8% | 6.6% (active) | -18.6% (active) | 15.4% | 30.4% | 50.5% | 48.4% |
| O=C(OCc1ccc2c(Br)cc(Br)c(O)c2n1)N1CCN(C(=O)c2cc3ccccc3[nH]2)CC1 | 39.4% | 39.5% | 44.9% | 23.3% | 12% | 25.7% | 37.5% | 12.7% | 49.3% | 50.6% |
| O=C(NS(=O)(=O)c1ccccc1)n1cc(-c2ccncc2)c(-c2cc(O)cc(Cl)c2)n1 | 104% | 104% | 108% | 115% | 111% | 103% | 76.1% | 97.5% | 98% | 114% |
| CC(=O)OCC(=O)O[C@@H]1C[C@]2(C(C)C)O[C@@]1(C)[C@@H]1CC[C@@H](C)[C@H]1[C@@H]2OC(=O)/C=C/c1ccccc1 | 89.7% | 68.4% | 84.8% | 86.7% | 90.2% | 67.4% | 78.1% | 71.7% | 66.3% | 97.5% |
| C(CCCSC1=NCCN1)CCSC1=NCCN1 | 94.8% | 107% | 113% | 93.1% | 110% | 41.4% | 103% | 104% | 97% | 121% |
| CCCCCCCCCCCCCC[n+]1ccc2c(C)c3c(c(C)c2c1)c1cc(O)ccc1n3CC | -64% (active) | -40.5% (active) | -62% (active) | -57.1% (active) | -67.7% (active) | -84.4% (active) | -42.9% (active) | 7.99% (active) | -73.4% (active) | -69.9% (active) |
| CCn1c2ccccc2c2cc(C(O)c3cccc4ncccc34)ccc21 (stereo not given) | -42.3% (active) | 23.7% | 34.8% | 32.8% | 10.1% | 29.3% | 8.82% (active) | 20.7% | 6.42% (active) | -33.9% (active) |
| CC(C)(C#N)c1cc(C(=O)Nc2cc(Nc3ncccc3-c3ncnc4nc[nH]c34)ccc2F)cc(C(F)(F)F)c1 | 24.3% | 41.8% | 67.2% | 45.7% | 35.9% | -5.84% (active) | 62% | 49.7% | 64% | 11.9% |
| N#CC1=C(N)Oc2c(ccc3cccnc23)C1c1ccccc1 (stereo not given) | 17.7% | 54% | 39.2% | 43.2% | 16% | 32.3% | 20.3% | 32% | 35.3% | 9.2% (active) |
| CCOc1ccc(N2C(=O)CCSC2=S)cc1 | 102% | 100% | 108% | 118% | 106% | 89% | 90.9% | 106% | 106% | 112% |
| COc1ccc(-n2c(=O)n(-c3ccc(-c4nc5ccc(F)cc5s4)cc3)c(=O)c3cccnc32)cc1 | 89.9% | 105% | 102% | 89.2% | 110% | 118% | 88.8% | 96.5% | 99.5% | 106% |
| CCOC(=O)c1c(C)n2c(=O)cc(C)c3c(OC(C)=O)c(OC(C)=O)cc1c32 | 75% | 102% | 79.9% | 81.4% | 40.8% | 71.8% | 55.3% | 79.8% | 81.3% | 74.1% |
